A short description of this assay: SNB-75 astrocytoma cell viability, late-stage follow-up, mechanism study for HRAS target identification, Alamar Blue fluorescence, 8-48 h, dry powder (AID 720613). On the technique in general: Alamar Blue is a resazurin reagent that responds to reducing activity.

Here are results for two compounds from PubChem BioAssay AID720613 (Broad Institute, 2013).

Molecules are shown by their SMILES. Inconclusive results are not listed. Activity calls are given as the source filed them.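 The calls were made as follows: active = falling viability signal at all three exposure times, each curve midpoint within twice the top tested dose; inconclusive = exposure times disagree or curves are weak or poorly fitted; inactive = all exposure times inactive, including rising signal.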

For `CCC(=O)N(c1ccc(OC)c(Cl)c1)C(C(=O)NCCc1ccccc1)c1cccs1` (configuration not stated), the outcome was inactive.
The result for `Cc1onc(C(=O)N2CCN(C(c3ccncc3)c3ccncc3)CC2)c1[N+](=O)[O-]` reads “inactive”.
